Reference: the supplement of paper PMC6555819

What was measured:
Experiment in all cases: PBM binding z-score (relative to random genomic background probes); higher = stronger binding; sequences stand for … in GC…GCGATTGACAGCGTAGAATGAAGG
[1] = test system: FXR:RXRa (NR concentration 270 nM, RXRa partner concentration 90 nM)
How it was run: (§1)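 Ligand-free nuclear receptor dimers were applied to custom Agilent 4×180K protein-binding microarrays whose double-stranded probes carried direct-repeat seeds, single-nucleotide variants, half-site ablations and random human genomic background sequences in 34-nt variable regions. Incubation lasted 1 h. Binding z-scores were computed against the random background probes from regression-normalized fluorescence.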

[2] = test system: LXRa:RXRa (NR concentration 270 nM, RXRa partner concentration 90 nM)
How it was run: as §1

[3] = test system: LXRa homodimer (NR concentration 270 nM)
How it was run: as §1

[4] = test system: LXRb:RXRa (NR concentration 270 nM, RXRa partner concentration 90 nM)
How it was run: as §1

[5] = test system: LXRb homodimer (NR concentration 270 nM)
How it was run: as §1

[6] = test system: PPARa:RXRa (NR concentration 270 nM, RXRa partner concentration 90 nM)
How it was run: as §1

[7] = test system: PPARg:RXRa (NR concentration 180 nM, RXRa partner concentration 90 nM)
How it was run: as §1

[8] = test system: PPARg:RXRa 270nM:90nM, anti-RXR (NR concentration 270 nM, RXRa partner concentration 90 nM)
How it was run: as §1

[9] = test system: PPARg:RXRa 30nM:10nM, anti-RXR (NR concentration 30 nM, RXRa partner concentration 10 nM)
How it was run: as §1

[10] = test system: PPARg:RXRa 90nM:30nM, anti-RXR (NR concentration 90 nM, RXRa partner concentration 30 nM)
How it was run: as §1

Row | Sequence | PBM binding z-score [1] | PBM binding z-score [2] | PBM binding z-score [3] | PBM binding z-score [4] | PBM binding z-score [5] | PBM binding z-score [6] | PBM binding z-score [7] | PBM binding z-score [8] | PBM binding z-score [9] | PBM binding z-score [10]
1 | GGAGCGAGGGCATTCGAGTTGATAGCATGGCGAT | 0.608 | 1.24 | -0.883 | -0.106 | -1.07 | 0.542 | 0.179 | -0.159 | -0.424 | -0.195
2 | TCGTGTAGGTTACCAATGGGGCATTCAGCTTTCT | 0.486 | 1.81 | 0.0515 | 1.44 | 0.0224 | 1.43 | -0.0806 | 1.21 | 2.25 | 1.67
3 | GTACCAAGGTGAATAGGTAGTTGATGAGTAGGCG | 0.274 | 0.228 | 0.0287 | 0.0207 | -0.534 | 0.934 | 0.795 | 0.782 | 0.189 | 0.453
4 | ATCTCTAGGTAACCAAGTTCAGTGGATGCCGAAC | 0.155 | 0.544 | 0.622 | 0.38 | 0.373 | 0.94 | 0.437 | 0.741 | 0.192 | 0.555
5 | TCGAGTAGTTTAGTCGGGGCATTCAGCCAACATA | -0.125 | -0.295 | -0.441 | 0.256 | -0.38 | 0.346 | -0.694 | 0.0847 | 0.837 | 0.633
6 | TCTGGCAGGCCAGAGGGTCACTCAAGAGGTACGG | 1.24 | 1.09 | -0.32 | 1.08 | -0.89 | 2.4 | 0.868 | 1.48 | 0.732 | 1.23
7 | TCGAGTAGGTTAGTCGGGGCAGTCAGCCAACATA | 0.0181 | -0.31 | -0.676 | 0.0169 | -0.869 | 0.556 | -0.388 | 0.946 | 0.987 | 0.955
8 | GCTAGCGGGCCATTTGGGTCACTCAATGACGGGC | -0.0868 | -0.0931 | -0.975 | -0.141 | -0.972 | 1.26 | 0.395 | 0.262 | -0.653 | -0.112
9 | ATCTCTAGGTAAAGATAGTCCAGTGAATGCAAAT | 0.226 | 0.368 | -0.00685 | -0.0224 | 0.398 | -0.051 | 0.458 | 0.219 | 0.157 | 0.0539
10 | TCTTGTAGATCAGCAGGTTAGGAAAGCTGGCCAA | -0.1 | 0.244 | -0.295 | -0.112 | -0.394 | 0.532 | -0.423 | 1.47 | 2.53 | 2.15
11 | CCAGACAGGTGAAGGGTAACTCAGTCTGGTACGC | -0.0331 | 0.00398 | -0.524 | 0.172 | -0.582 | 1.76 | 2.98 | 3.63 | 1.6 | 3.42
12 | GCTAGTAGGCCATTTGGGTCACTCAATGACGGGC | -0.0419 | -0.00892 | -0.666 | -0.044 | -0.894 | 1.98 | 2.27 | 2.41 | 0.459 | 1.79
13 | CCTAGTTGGTCAGGAGGTCGCACACCGGATATGA | 1.17 | 0.794 | 0.375 | 0.833 | 0.0283 | 1.59 | 1.06 | 1.73 | 0.24 | 1.19
14 | ACTTACGGGTCAACCAGGTTATAGCACGCGTATA | 7.15 | 5.03 | 0.836 | 4.26 | 0.9 | 5.69 | 6 | 5.69 | 3.07 | 4.26
15 | CAAACTAGGTCTAGAGGTCAAAGTCCGCTTCCCG | 4.99 | 5.78 | 5.83 | 4.86 | 1.55 | 5.14 | 5.12 | 5.9 | 4.3 | 5.99
16 | CCTCGGATGACAGAAGGTCAGAGCTGTCCGCTTT | 1.3 | 1.79 | 0.493 | 1.37 | 0.0484 | 2.01 | 0.0217 | 0.56 | -0.64 | 0.0995
17 | CCTGCTAGCTCATGGTCAGCTAATCTACAGTATG | -0.461 | -0.418 | -0.46 | -0.626 | -0.239 | -0.737 | -0.225 | -0.822 | -0.885 | -0.895
18 | CCGATTGGGGCATAAGGTTACCATAAGCCAGCCC | 0.433 | 2.07 | -0.331 | 0.749 | -0.968 | 1.96 | 1.92 | 2.87 | 0.812 | 2.27
19 | CGTCCAAGGTCAGAAAGGTCAGTGAATGCCGAGT | 5.85 | 5 | 3.05 | 4.56 | 0.524 | 4.94 | 3.36 | 4.31 | 0.967 | 2.8
20 | TTACCAAGGTGAGCTGAGGTCGTTAATCCAACTC | 1.47 | 0.747 | -0.294 | 0.852 | -1.14 | 1.4 | 0.0208 | 0.655 | 0.0433 | 0.306
21 | ACTAGCAGGCCAAGTTTGGGTCACTCTAACAAAG | 0.184 | -0.0297 | -0.399 | 0.217 | -0.928 | 1.03 | -0.172 | 0.0985 | -0.547 | -0.605
22 | TCTTCTAGATCAACAGGAGGTTAAGAAAGATCGA | 0.645 | 1.25 | 0.194 | 0.772 | 0.728 | 1.24 | 0.0258 | 1.94 | 3.46 | 2.67

Row | Sequence | PBM binding z-score [1] | PBM binding z-score [2] | PBM binding z-score [3] | PBM binding z-score [4] | PBM binding z-score [5] | PBM binding z-score [6] | PBM binding z-score [7] | PBM binding z-score [8] | PBM binding z-score [9] | PBM binding z-score [10]
23 | GCTAGTTGCTCAGTAAAAGGTCACACACCGGTCG | 3.27 | 4.03 | 4.51 | 4.02 | 0.393 | 4.42 | 2.23 | 3.52 | 1.06 | 2.88
24 | CCTACTGGGCCATCAGGTCATTAATATCAACGTT | 1.02 | 0.82 | 1.3 | 1.37 | -0.00307 | 2.46 | 2.9 | 3.3 | 0.96 | 3.01
25 | GCTAGCAGGCCAATTGGGTCACTCAATGACGGGC | -0.057 | -0.159 | -0.545 | -0.122 | -1.32 | 1.83 | 1.01 | 1.14 | -0.473 | 0.444
26 | CCCACTGGGCCAAAGGTCATTGATTCCAATGCTC | 4.95 | 4.92 | 4.26 | 4.72 | 0.641 | 6.5 | 11.7 | 10.5 | 10.2 | 11
27 | AGATGTAGGTTACATCCGGGTCATTCAGGCTATG | 2.09 | 4.32 | 0.937 | 2.54 | 0.043 | 4.14 | 5.05 | 4.32 | 1.77 | 3.53
28 | TCATATAGGTAATACAGGTGAAATTCGGCATCTA | 1.05 | 1.37 | 0.75 | 1.17 | 0.147 | 1.96 | 1.65 | 2.53 | 3.85 | 3.09
29 | CAAACTAGGTCACAGAGGTCAAAATCCGTGCGTA | 7.3 | 6.21 | 6.61 | 6.41 | 2.18 | 6.58 | 10 | 7.86 | 6.44 | 7.9
30 | CCTTACGGGTCGCGAGGTTATAGCACGACGAGCG | 2.87 | 1.99 | -0.147 | 1.82 | -0.455 | 3.61 | 1.91 | 2.15 | 0.056 | 0.872
31 | CGTCCAAGGTCAGAGGTCAGTGAAGAGATGACGG | 6.67 | 5.39 | 1.56 | 4.73 | 0.465 | 6.09 | 8.26 | 6.86 | 5.6 | 7.06
32 | TCTCGGAGGACACGAAAGGTCACAGCTCGACATC | 4.58 | 5.46 | 4.91 | 4.7 | 0.595 | 4.62 | 2.83 | 4.15 | 3.13 | 3.77
33 | ACCTCTAGGTAAAGATAGTTCAGTGAATGCAAAT | 0.216 | 3.68 | 0.25 | 0.57 | -0.307 | 0.0564 | 0.269 | 0.318 | 0.0482 | 0.178
34 | ATCGAAAGGCCGAGGTGAGTATAGAGAAAGGGAA | 0.0206 | -0.227 | -0.447 | -0.337 | -0.455 | -0.0261 | 0.313 | -0.133 | -0.0137 | -0.154
35 | TCTCGGAGGACACGAAAGGTCAGATCTCGACATC | 3.11 | 3.81 | 3.83 | 3.85 | 0.385 | 3.44 | 1.37 | 2.81 | 3.01 | 2.77
36 | AGTCAAAGTTCAGGACGAGGTAACGAAAAGCACG | 4.17 | 3.54 | 0.921 | 1.92 | 0.307 | 3.39 | 4.87 | 5.02 | 2.18 | 4.04
37 | CCTCGGAGGACAGAGGGTCAGAGCTGTCCGCTTT | 0.828 | 0.75 | -0.594 | 0.328 | -1.2 | 1.2 | -0.24 | 0.834 | -0.79 | -0.115
38 | CAAACTAGGTCATTGACAGGACAGTGAATAGTAA | 4.7 | 3.38 | 0.946 | 2.29 | 0.688 | 4.71 | 7.82 | 6.85 | 3.97 | 6.16
39 | CCTGTTAGGTCAATGGTCAGCTAAAGCAGCTCGC | 3.84 | 2.92 | 0.645 | 2.06 | 1.38 | 3.49 | 3.07 | 4.36 | 2.03 | 3.91
40 | GCTCGGAGTACAAGGTCAGAGCTTTGTCCGTAGA | 1.17 | 1.6 | 0.0814 | 1 | -0.761 | 2.17 | 0.501 | 1.48 | -0.171 | 0.497
41 | CTCGAAAGGACGGTTGAGGTGAGTATACGGATAA | 0.507 | -0.351 | -0.439 | -0.303 | -0.832 | 0.0414 | 0.232 | -0.0748 | 0.0534 | -0.244
42 | TCGTGTAGGTTAGGGGCATTCAGAATGGCGTCGA | 1.04 | 0.994 | 0.245 | 1.63 | 0.909 | 1.6 | 0.371 | 1.78 | 2.01 | 2.06
43 | TCATATGGGTAAATGCTAGGTGAAAGTCCGATCT | 0.03 | 0.212 | 0.0774 | 0.31 | -0.359 | 0.897 | 0.667 | 1.71 | 2.1 | 1.91
44 | CCTACTGCGCCATCAGGTCATTGATATCAACGTT | 1.39 | 1.32 | 1.7 | 2.2 | 1.17 | 1.73 | 0.376 | 0.994 | 0.212 | 0.573
